PubChem BioAssay (NCI)
The panel holds about 83,000 compounds, 20% with a hit somewhere; the sample as a whole holds those more often.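 The endpoint reported here, percent growth, reads 100 for growth as untreated, 0 for no net growth and -100 for all cells dead.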 A number with no mark means an inactive call. Active and inactive are the calls of the source. Rule for the calls: active = growth percent below 10; inactive = the rest.

What was measured:
Experiment in all cases: NCI-60 one-dose screen, 48 h (100 = growth as untreated, 0 = no growth, -100 = all killed)
Conditions in all cases: 10 µM unless noted
[1] = test system: HCT-15 colon
[2] = test system: HT29 colon
[3] = test system: SNB-75 CNS
[4] = test system: SNB-19 CNS
[5] = test system: U251 CNS
[6] = test system: PC-3 prostate
[7] = test system: SK-MEL-5 melanoma
[8] = test system: UACC-62 melanoma
[9] = test system: LOX IMVI melanoma
[10] = test system: SK-MEL-28 melanoma
[11] = test system: SK-MEL-2 melanoma
[12] = test system: EKVX NSCLC
[13] = test system: SN12C renal
[14] = test system: UO-31 renal
[15] = test system: TK-10 renal
[16] = test system: ACHN renal
[17] = test system: CAKI-1 renal
[18] = test system: A498 renal
[19] = test system: CCRF-CEM leukemia
[20] = test system: MOLT-4 leukemia

SMILES | growth [1] | growth [2] | growth [3] | growth [4] | growth [5] | growth [6] | growth [7] | growth [8] | growth [9] | growth [10] | growth [11] | growth [12] | growth [13] | growth [14] | growth [15] | growth [16] | growth [17] | growth [18] | growth [19] | growth [20]
NC(N)=Nc1ccc(Oc2ccc(Nc3ccc(Cl)c(C(F)(F)F)c3)cc2)cc1 | 37% | 13.7% | 95.2% | 3% (active) | 3.48% (active) | 32.5% | 8.32% (active) | 38.2% | -96% (active) | 56.6% | 91.6% | 52.4% | 31.7% | 69.8% | 95.6% | 73.4% | 69.4% | 68.3% | 20.3% | 18.5%
CCCCCc1ccc(S(=O)(=O)Nc2cccc(-c3csc(NCCN4CCN(C)CC4)n3)c2)cc1 | -13.2% (active) | 19.3% | 92.8% | 79.9% | 45.7% | 65.7% | -31.1% (active) | 85.4% | -66.9% (active) | 78% | 102% | 84.2% | 90.6% | 73.4% | 120% | 89.9% | 83.1% | 85.4% | 16.2% | 11.7%
CC(C)(C)n1cc(-c2ccnc(NCCCNS(=O)(=O)c3cccc(F)c3)n2)c(-c2ccc(Cl)c(O)c2)n1 | 89.6% | 94.8% | 110% | 103% | 106% | 67.5% | 95.5% | 89.5% | 96.4% | 95.4% | 98.4% | 80.5% | 90.9% | 101% | 152% | 97% | 95.8% | 91.4% | 71.4% | 77.4%
COc1ccc(/C=C/C(=O)c2cccc(NC(=O)CSc3nc4ccccc4c(=O)n3-c3ccccc3)c2)cc1OC | 89.5% | 112% | 86.2% | 93.4% | 101% | 97% | 99% | 89.9% | 91.5% | 115% | 104% | 103% | 105% | 91.9% | 125% | 100% | 88% | 99.4% | 115% | 91.1%
Cc1ccc(-n2c(/C=C3\C(=O)Nc4ccccc43)ccc2CO)cc1 | 31.2% | 60.7% | 41.5% | 81% | 77.8% | 66.5% | 73.7% | 50.6% | 62.5% | 70.9% | 81% | 79.8% | 88.2% | 65% | 118% | 76.5% | 55.9% | 47% | 54.9% | 43.8%
O=C(Nc1cccc(C(F)(F)F)c1)c1cc(-c2ccc(F)cc2F)ccc1O | 8.57% (active) | 74.1% | -0.914% (active) | 11.4% | 10.4% | 7.15% (active) | -66% (active) | 2.01% (active) | 0.316% (active) | 24.6% | -12.6% (active) | 9.81% (active) | 2.11% (active) | -14.3% (active) | 12.6% | 5.71% (active) | -21% (active) | -38.5% (active) | 20.8% | 4.43% (active)
CCCCCc1ccc(S(=O)(=O)Nc2cccc(-c3csc(NC(=O)CCCCCN4CCN(C)CC4)n3)c2)cc1 | -7.05% (active) | 7.36% (active) | 85.9% | 72.3% | 26.2% | 50.3% | -66.8% (active) | 63.2% | -83.8% (active) | -18.9% (active) | 98.3% | 71% | 79.8% | 75.9% | 107% | 86.4% | 79.5% | 78.7% | 5.75% (active) | 3.35% (active)
CC1=NC2=NC(=O)/C(=C3/N=C(C)C=C(c4ccccc4)N3N)NN2C(c2ccccc2)=C1 | 107% | 109% | 116% | 96.3% | 105% | 96.7% | 99.1% | 88.7% | 102% | 109% | 108% | 83.8% | 100% | 78.6% | 168% | 101% | 83.2% | 127% | 109% | 104%
Cc1cc(C(NC(=O)CCCCCNc2cccc3c2C(=O)N(C2CCC(=O)NC2=O)C3=O)c2ccc3c(c2)OC(F)(F)O3)c(O)c2ncccc12 (stereo not given) | 72.2% | 71.8% | 50.8% | 51.6% | 33.6% | 32.3% | 37% | 63.3% | 57.9% | 81% | 62.6% | 71.3% | 49.9% | 77.2% | 93.8% | 63.5% | 50% | 95.1% | 38.6% | 42.5%
CCn1c(SCC(=O)Nc2cccc(C(=O)/C=C/c3ccc(C)cc3)c2)nc2ccccc2c1=O | 49.2% | 65.8% | 93.3% | 81.2% | 80.1% | 60.7% | 90% | 70.1% | 37.6% | 95.8% | 108% | 98.8% | 88% | 58.9% | 120% | 92.2% | 80.2% | 94.2% | 67.4% | 88%
C#Cc1nc(/C=C/C(=O)c2nccn2C)cs1 | -72.9% (active) | -38.2% (active) | -3.26% (active) | -79.2% (active) | -74.3% (active) | -78.9% (active) | -84.2% (active) | -84.3% (active) | -81.4% (active) | -31.9% (active) | 18.6% | -59.4% (active) | -47.2% (active) | -80.7% (active) | -18.8% (active) | -94% (active) | -55.7% (active) | -88.1% (active) | -21.6% (active) | -31.2% (active)
Cn1ccnc1C(=O)/C=C/c1ccc(CNC(=O)c2ccc(Cl)cc2)cc1 | -14.5% (active) | -16.3% (active) | 56% | 11.1% | 7.03% (active) | 19.9% | 32.6% | 5.76% (active) | -89.2% (active) | 45.2% | 91.7% | 26.4% | 17.3% | -11.3% (active) | 21.3% | 2.81% (active) | 35.9% | 21.1% | 7.64% (active) | 0.825% (active)
C#Cc1nc(C(=O)NCCC(=O)Nc2ccc(NC(=O)c3ccc(/C=C/C(=O)c4nccn4C)cc3)cc2)cs1 | 16.7% | 2.68% (active) | 56.6% | 35.1% | 3.44% (active) | 42.5% | 87% | 38.6% | -90.1% (active) | 84.8% | 100% | 65.3% | 14.4% | 30.7% | 69.9% | -67.5% (active) | 38.9% | 90.5% | -21.2% (active) | 19.9%
CC(=O)O[C@@H]1C(=O)N(c2cnccn2)[C@H]1c1ccccc1[N+](=O)[O-] | 15.9% | 2.42% (active) | 21.5% | 41.8% | -3.35% (active) | 24.6% | -57.2% (active) | 30% | 6.26% (active) | 57.1% | 10.6% | 58.7% | 16.5% | 27.7% | 79.3% | 21.1% | 24.6% | -20.2% (active) | 12.3% | 16.4%
